Test [1] in a line: growth inhibition of DIPG glioma cells, dose response, cell-based, SU-DIPG-XIII, MIPE5.0, CellTiter-Glo, qHTS (AID 1347064; cut-off not given, nearly all actives have AC50 up to about 23 µM;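 on AC50: cells exposed to compound for 48 hours before the viability read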). Conditions: SU-DIPG-XIII viability, CellTiter-Glo ATP luminescence.
Test [2] is described as follows: viability loss in pontine glioma line – cell-based, SU-DIPG-XXV, MIPE5.0, CellTiter-Glo, qHTS, dose response (AID 1347065; cut-off not given, nearly all actives have AC50 up to about 26 µM;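 further: cells exposed to compound for 48 hours before ATP readout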). Conditions: CellTiter-Glo ATP luminescence.
Test [3] is described as follows: growth inhibition of DIPG glioma cells, dose response, cell-based, SU-DIPG-IV, MIPE4.0, CellTiter-Glo, qHTS (AID 1347063; cut-off not given, nearly all actives have AC50 up to about 30 µM;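 further: compound exposure lasted 48 hours before the viability readout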). The conditions noted are these: SU-DIPG-IV viability, CellTiter-Glo ATP luminescence.
A short description of test [4]: SU-DIPG-VI glioma cell viability, MIPE4.0 library, CellTiter-Glo luminescence, qHTS (AID 1347066; cut-off not given, nearly all actives have AC50 up to about 30 µM;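 further: cells exposed to compound for 48 hours before readout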). The conditions noted are these: CellTiter-Glo ATP luminescence.
Test [5] in a line: SU-DIPG-XXV glioma cell viability, MIPE5.0 library, qHTS (AID 1347068; cut-off not given, nearly all actives have IC50 up to about 30 µM).
Test [6] can be described thus: JHH-DIPG-1 glioma cell viability, MIPE5.0 library, CellTiter-Glo luminescence, qHTS (AID 1347067; cut-off not given, nearly all actives have AC50 up to about 26 µM;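 further: cells exposed to compound for 48 hours before readout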). The conditions noted are these: JHH-DIPG-1 glioma viability, CellTiter-Glo ATP luminescence.
The nature of test [7]: sensitizers of A549 cells to miR-34 induction, primary screen, imaging, A549 dox-inducible miR-34, nuclei and caspase counts (AID 1347080;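 active means compounds whose cell count with miR-34 switched on is under 0.7 times the count with it off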). The conditions noted are these: A549 miR-34 inducible, Hoechst nuclei count, 48 h.
The nature of test [8]: survival rescue of mitochondrial mutant cells in low glucose, primary screen, MELAS cybrids, Rieske KO mouse fibroblasts, CellTiter-Glo (AID 1508586;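 active means mean z-score across replicates of 1.96 or higher in either the MELAS or the Rieske mutant cell line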;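 further: z relative to plate mean and SD of compound and empty wells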).
Test [9] can be described thus: ovarian cancer cell viability with rucaparib, profiling panel, oncology-focused library, rucaparib conditional (AID 1508598). The conditions noted are these: patient-derived ovarian cancer cells, CellTiter-Glo viability, 144 h, stronger effect = lower value.
The nature of test [10]: growth inhibition of DIPG glioma cells, dose response, cell-based, JHH-DIPG-1, MIPE4.0, CellTiter-Glo, qHTS (AID 1347062; cut-off not given, nearly all actives have AC50 up to about 27 µM). The conditions noted are these: JHH-DIPG-1 viability, CellTiter-Glo ATP luminescence.
Test [11] can be described thus: phospholipid biosynthesis inhibitors in animal cells, primary screen, cell-based, LOPAC library, screen 4 (AID 1347384; call rule not given here). Conditions: phospholipid biosynthesis inhibition screen, at 10 µM.
A short description of test [12]: viability rescue of complex I mutant cybrids, primary screen, cell-based, galactose medium, ATP luminescence (AID 1645843;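 active means z-score of at least 1.8 in each of two replicates, scored against plate mean and spread of sample wells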;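 further: positive z means more ATP and so rescue of galactose-driven cybrid death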). Conditions: complex I mutant cybrid cells, 72 h, stronger effect = higher value.
The mark [13] stands for this setting: stronger effect = lower value, cell number ratio, induced over uninduced.
Setting [14] is: measured here: relative caspase fold change +Dox/-Dox.
Where [15] appears, read: measured here: total cells with miR-34 induction, stronger effect = lower value.
The mark [16] stands for this setting: measured here: total cells without miR-34 induction.
[17] abbreviates: MELAS cybrid survival, CellTiter-Glo 48 h, stronger effect = higher value.
[18] abbreviates: Rieske KO mouse fibroblast survival, CellTiter-Glo 72 h.

The structures appear in SMILES notation. “And” between values parts separate entries of the source, which are not always exact repeats. Equal values may be shown once. Results filed as inconclusive are left out. The source made the active and inactive calls.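 How the source made its calls, unless noted: active means normalized viability below 100% at a tested concentration; inactive means the rest.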

As to `Cc1c(C(=O)N2CCOc3ccc(-c4ccc(N)nc4)cc3C2)ccc(S(C)(=O)=O)c1F`, the values for the AC50 in [1] and in test [2] were 2.95 µM (active) and 4.17 µM (active), respectively.

Regarding `Cc1c(C)n(Cc2ccc(-c3ccccc3C(=O)O)cc2)c2ccc(C(=O)N[C@@H](C)c3ccc([N+](=O)[O-])cc3)cc12`, the AC50 in test [3] is 0.0372 µM (active).

Take `N#Cc1ccc(Oc2ccc3c(c2)COB3O)cc1`: the molecule was classed as inactive in test [3], in test [1], in [2], in test [4] and in test [5].

Consider `CC(C)(C)Cn1c(N)nc2ccc(-c3[nH]c(C(C)(C)C)nc3-c3ccc(F)cc3)nc21`, for which the AC50 in [3] was 26.4 µM (active); in test [2], 26.3 µM (active); in test [4] it was 20.9 µM (active); in test [6] it was 20.9 µM (active). For the same molecule, the fold change in test [7] (setting [13]) is 0.962 (inactive); in [7] (setting [14]) it was 0.864. Moreover, the cell count in test [7] (setting [15]) was determined as 5480; in [7] (setting [16]) it was 5700. Moreover, the values for the z-score in test [8] (setting [17]) and in [8] (setting [18]) were -0.234 (inactive) and 0.553, respectively. In addition, the viability in test [9] (at 0.000305 µM, OCI-C5x cells, with rucaparib 10 µM, 100% = cells with rucaparib alone) is 114% (inactive); in [9] (at 0.000305 µM, OCI-C5x cells, without rucaparib), 115% (inactive); in [9] (at 0.000305 µM, OCI-P5x cells, with rucaparib 20 µM, 100% = cells with rucaparib alone), 99.8% (active); in test [9] (at 0.000305 µM, OCI-P5x cells, without rucaparib), 104% (inactive); in test [9] (at 0.00122 µM, OCI-C5x cells, with rucaparib 10 µM, 100% = cells with rucaparib alone) it was 112% (inactive); in test [9] (at 0.00122 µM, OCI-C5x cells, without rucaparib), 110% (inactive). Moreover, the viability is 101% (inactive) in [9] (at 0.00122 µM, OCI-P5x cells, with rucaparib 20 µM, 100% = cells with rucaparib alone); 107% (inactive) in [9] (at 0.00122 µM, OCI-P5x cells, without rucaparib); 110% (inactive) in test [9] (at 0.00488 µM, OCI-C5x cells, with rucaparib 10 µM, 100% = cells with rucaparib alone); 121% (inactive) in [9] (at 0.00488 µM, OCI-C5x cells, without rucaparib); 108% (inactive) in [9] (at 0.00488 µM, OCI-P5x cells, with rucaparib 20 µM, 100% = cells with rucaparib alone); 110% (inactive) in test [9] (at 0.00488 µM, OCI-P5x cells, without rucaparib). For the same molecule, the viability was 103% (inactive) in test [9] (at 0.0195 µM, OCI-C5x cells, with rucaparib 10 µM, 100% = cells with rucaparib alone); 112% (inactive) in test [9] (at 0.0195 µM, OCI-C5x cells, without rucaparib); 103% (inactive) in [9] (at 0.0195 µM, OCI-P5x cells, with rucaparib 20 µM, 100% = cells with rucaparib alone); 107% (inactive) in [9] (at 0.0195 µM, OCI-P5x cells, without rucaparib); 96.9% (active) in [9] (at 0.0781 µM, OCI-C5x cells, with rucaparib 10 µM, 100% = cells with rucaparib alone); 117% (inactive) in [9] (at 0.0781 µM, OCI-C5x cells, without rucaparib). The viability in test [9] (at 0.0781 µM, OCI-P5x cells, with rucaparib 20 µM, 100% = cells with rucaparib alone) is 101% (inactive); in test [9] (at 0.0781 µM, OCI-P5x cells, without rucaparib), 109% (inactive); in test [9] (at 0.313 µM, OCI-C5x cells, with rucaparib 10 µM, 100% = cells with rucaparib alone), 94.5% (active); in test [9] (at 0.313 µM, OCI-C5x cells, without rucaparib), 121% (inactive); in test [9] (at 0.313 µM, OCI-P5x cells, with rucaparib 20 µM, 100% = cells with rucaparib alone) it was 103% (inactive); in [9] (at 0.313 µM, OCI-P5x cells, without rucaparib) it was 105% (inactive). Besides, the viability in test [9] (at 1.25 µM, OCI-C5x cells, with rucaparib 10 µM, 100% = cells with rucaparib alone) was 108% (inactive); in [9] (at 1.25 µM, OCI-C5x cells, without rucaparib), 140% (inactive); in [9] (at 1.25 µM, OCI-P5x cells, with rucaparib 20 µM, 100% = cells with rucaparib alone), 99.8% (active); in test [9] (at 1.25 µM, OCI-P5x cells, without rucaparib), 104% (inactive); in test [9] (at 5 µM, OCI-C5x cells, with rucaparib 10 µM, 100% = cells with rucaparib alone), 175% (inactive); in [9] (at 5 µM, OCI-C5x cells, without rucaparib) it was 175% (inactive). For the same molecule, the viability in test [9] (at 5 µM, OCI-P5x cells, with rucaparib 20 µM, 100% = cells with rucaparib alone) was 90.5% (active); in test [9] (at 5 µM, OCI-P5x cells, without rucaparib) it was 92.5% (active).

Take `COc1cc(OCc2cccc(-c3ccccc3)c2C)cc(OC)c1CN1CCCC[C@H]1C(=O)O`: the molecule was called inactive in test [1]. Also, the half-maximal activity concentration (AC50) in [2] is 20.9 µM (active).

Take `Cc1cc(Cl)ccc1OCCCC(=O)NO`: the molecule was classed as inactive in test [10], in [5] and in test [11]. In addition, the fold change in test [7] (setting [13]) is 0.893 (inactive) and 0.9 (inactive); in test [7] (setting [14]) it was 2.21 and 0.917. The cell count in test [7] (setting [15]) was 6940 and 6970; in test [7] (setting [16]), 7770 and 7740. Also, the z-score is -0.389 (inactive) in test [8] (setting [17]), 0.796 in test [8] (setting [18]) and 0.555 (inactive) in test [12].

The values above are taken from PubChem BioAssay.
